Source: article PMC11062922 (Nature Chemical Biology, 2023)

Columns and labels:
Parameters in all cases: species or system human, MV4-11 + K-562 + COLO205 + SK-N-BE2 + OVCAR-8
[1] = test system: BMP2K; conditions: read-out: apparent Kd; compound concentrations:100 nM and 1000 nM (sheet 'Samples'); n = 1
[2] = test system: CDC42BPA; conditions: read-out: apparent Kd; compound concentrations:100 nM and 1000 nM (sheet 'Samples'); n = 1
[3] = test system: CDC42BPB; conditions: read-out: apparent Kd; compound concentrations:100 nM and 1000 nM (sheet 'Samples'); n = 1
[4] = test system: CDC42BPG; conditions: read-out: apparent Kd; compound concentrations:100 nM and 1000 nM (sheet 'Samples'); n = 1
[5] = test system: PKN1; conditions: read-out: apparent Kd; compound concentrations:100 nM and 1000 nM (sheet 'Samples'); n = 1
[6] = test system: PKN2; conditions: read-out: apparent Kd; compound concentrations:100 nM and 1000 nM (sheet 'Samples'); n = 1
[7] = test system: PRKACA; conditions: read-out: apparent Kd; compound concentrations:100 nM and 1000 nM (sheet 'Samples'); n = 1
[8] = test system: PRKACB; conditions: read-out: apparent Kd; compound concentrations:100 nM and 1000 nM (sheet 'Samples'); n = 1
[9] = test system: PRKG1; conditions: read-out: apparent Kd; compound concentrations:100 nM and 1000 nM (sheet 'Samples'); n = 1
[10] = test system: PRKX; conditions: read-out: apparent Kd; compound concentrations:100 nM and 1000 nM (sheet 'Samples'); n = 1
[11] = test system: ROCK1; conditions: read-out: apparent Kd; compound concentrations:100 nM and 1000 nM (sheet 'Samples'); n = 1
[12] = test system: ROCK2; conditions: read-out: apparent Kd; compound concentrations:100 nM and 1000 nM (sheet 'Samples'); n = 1
[13] = test system: RPS6KB1; conditions: read-out: apparent Kd; compound concentrations:100 nM and 1000 nM (sheet 'Samples'); n = 1
[14] = test system: AURKB; conditions: read-out: apparent Kd; compound concentrations: 100 nM and 1000 nM (sheet 'Samples'), CATDS: 0.30892280218859702; n = 1
[15] = test system: IKBKE; conditions: read-out: apparent Kd; compound concentrations:100 nM and 1000 nM (sheet 'Samples'); n = 1
[16] = test system: PIK3C3; conditions: read-out: apparent Kd; compound concentrations:100 nM and 1000 nM (sheet 'Samples'); n = 1
[17] = test system: TBK1; conditions: read-out: apparent Kd; compound concentrations:100 nM and 1000 nM (sheet 'Samples'); n = 1

SMILES | potency estimated from few doses [1] [nM] | potency estimated from few doses [2] [nM] | potency estimated from few doses [3] [nM] | potency estimated from few doses [4] [nM] | potency estimated from few doses [5] [nM] | potency estimated from few doses [6] [nM] | potency estimated from few doses [7] [nM] | potency estimated from few doses [8] [nM] | potency estimated from few doses [9] [nM] | potency estimated from few doses [10] [nM] | potency estimated from few doses [11] [nM] | potency estimated from few doses [12] [nM] | potency estimated from few doses [13] [nM] | potency estimated from few doses [14] [nM] | potency estimated from few doses [15] [nM] | potency estimated from few doses [16] [nM] | potency estimated from few doses [17] [nM]
Cl.Cl.NC[C@H](CC1CCCCC1)NC(=O)c1cc(Br)c(-c2ccnc3[nH]ccc23)s1.NC[C@H](CC1CCCCC1)NC(=O)c1cc(Br)c(-c2ccnc3[nH]ccc23)s1 [GSK1581427A] | 106 | 119 | 45.2 | 13.7 | 1690 | 2310 | 20.9 | 40.2 | 10.8 | 513 | 53.6 | 51.1 | 481 | – | – | – | –
CC(C)(C)OC(=O)NC1CCCN(c2cc(-c3ccc4c(N)n[nH]c4c3)nc(N)n2)C1 (centres unmarked) [GSK2286096A] | – | – | – | – | – | – | – | – | – | – | – | – | – | 105 | 78.7 | 978 | 129
